The nature of assay [1]: A CellTox Green Cytotoxicity Assay to monitor cytotoxicity in HEK293 cells - 8 hour (AID 1224884). Note: nearly all actives have a fitted effect of over 35% in size. Note: potency is the fitted concentration of half-maximal effect. In outline: (§1)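 Seeding of HEK293 cells together with cytotoxicity dye preceded a 5 h incubation at 37 C/5% CO2. Test compounds in DMSO were then added and fluorescence monitored across 40 h.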
Assay [2] in a line: qHTS RealTime-Glo MT Cell Viability Assay in HepG2 cells - 16 hour (AID 1224885). Note: nearly all actives have a fitted effect of over 50% in size. Note: potency is the fitted concentration of half-maximal effect. In outline:
(§2)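 HepG2 suspension premixed with RealTime-Glo reagents is plated at 600 cells per well and left 5 h at 37 C/5% CO2. Compounds in DMSO then go in, and bioluminescence reflecting viable cell number is recorded over 40 h.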

Assay [3] can be described thus: qHTS RealTime-Glo MT Cell Viability Assay in HEK293 cells - 24 hour (AID 1224886). Note: nearly all actives have a fitted effect of over 50% in size. Note: potency is the fitted concentration of half-maximal effect. In outline: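 Reads taken at 0, 8, 16, 24, 32 and 40 h from the same wells. HEK293 cells (600/well) carried RealTime-Glo reagents from seeding, with compound added after a 5 h settle at 37 C.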
Assay [4] is described as follows: qHTS RealTime-Glo MT Cell Viability Assay in HEK293 cells - 8 hour (AID 1224887). Note: nearly all actives have a fitted effect of over 50% in size. Note: potency is the fitted concentration of half-maximal effect. In outline:
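Tox21 screen in HEK293 using RealTime-Glo MT chemistry, with cells and reagent co-dispensed. Luminescence proportional to viable cell number was captured at intervals during 40 h compound exposure at 37 C.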

The nature of assay [5]: qHTS RealTime-Glo MT Cell Viability Assay in HepG2 cells - 0 hour (AID 1224889). Note: nearly all actives have a fitted effect of over 50% in size. In outline: as §2
The nature of assay [6]: A CellTox Green Cytotoxicity Assay to monitor cytotoxicity in HepG2 cells - 8 hour (AID 1224890). Note: nearly all actives have a fitted effect of over 45% in size. Note: potency is the fitted concentration of half-maximal effect. In outline: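 Nonlytic assay: viable cells exclude the dye, so fluorescence scales with cell death. HepG2 at 600 cells/well, compounds added after 5 h, signal read across 40 h.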
Assay [7] is described as follows: qHTS assay to identify small molecule antagonists of the estrogen receptor alpha (ER-alpha) signaling pathway using the BG1 cell line in the presence of 0.1 nM 17-beta-estradiol - cell viability counter screen (AID 1259241). Note: nearly all actives have a fitted effect of over 40% in size. Note: potency is the fitted concentration of half-maximal effect. In outline: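 Live-cell protease activity (CellTiter-Fluor fluorescence, 30 min) was read in the same wells after VM7Luc4E2 cells had been exposed to compounds with 0.1 nM 17beta-estradiol for 22 hr at 37C.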

Assay [8] in a line: qHTS assay to identify small molecule antagonists of the androgen receptor (AR) signaling pathway using the MDA cell line in the presence of 0.5 nM R1881 - cell viability counter screen (AID 1259242). Note: nearly all actives have a fitted effect of over 45% in size. Note: potency is the fitted concentration of half-maximal effect. In outline: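 R1881 at 0.5 nM final stimulated MDA-kb2 cells during 16 hr compound treatment at 37C. Cytotoxicity read: CellTiter-Fluor fluorescence after 30 min.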
For assay [9], the target named is Androgen receptor (Homo sapiens) (UniProt P10275). The assay can be described thus: qHTS assay to identify small molecule antagonists of the androgen receptor (AR) signaling pathway using the MDA cell line in the presence of 0.5 nM R1881 (AID 1259243). Note: nearly all actives have a fitted effect of over 50% in size. Put shortly: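 We exposed MDA-kb2 cells to compounds under 0.5 nM R1881 stimulation for 16 hr at 37C and quantified MMTV-driven luciferase by luminescence.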
Androgen receptor (Homo sapiens), sequence (P10275 whole entry, looked up): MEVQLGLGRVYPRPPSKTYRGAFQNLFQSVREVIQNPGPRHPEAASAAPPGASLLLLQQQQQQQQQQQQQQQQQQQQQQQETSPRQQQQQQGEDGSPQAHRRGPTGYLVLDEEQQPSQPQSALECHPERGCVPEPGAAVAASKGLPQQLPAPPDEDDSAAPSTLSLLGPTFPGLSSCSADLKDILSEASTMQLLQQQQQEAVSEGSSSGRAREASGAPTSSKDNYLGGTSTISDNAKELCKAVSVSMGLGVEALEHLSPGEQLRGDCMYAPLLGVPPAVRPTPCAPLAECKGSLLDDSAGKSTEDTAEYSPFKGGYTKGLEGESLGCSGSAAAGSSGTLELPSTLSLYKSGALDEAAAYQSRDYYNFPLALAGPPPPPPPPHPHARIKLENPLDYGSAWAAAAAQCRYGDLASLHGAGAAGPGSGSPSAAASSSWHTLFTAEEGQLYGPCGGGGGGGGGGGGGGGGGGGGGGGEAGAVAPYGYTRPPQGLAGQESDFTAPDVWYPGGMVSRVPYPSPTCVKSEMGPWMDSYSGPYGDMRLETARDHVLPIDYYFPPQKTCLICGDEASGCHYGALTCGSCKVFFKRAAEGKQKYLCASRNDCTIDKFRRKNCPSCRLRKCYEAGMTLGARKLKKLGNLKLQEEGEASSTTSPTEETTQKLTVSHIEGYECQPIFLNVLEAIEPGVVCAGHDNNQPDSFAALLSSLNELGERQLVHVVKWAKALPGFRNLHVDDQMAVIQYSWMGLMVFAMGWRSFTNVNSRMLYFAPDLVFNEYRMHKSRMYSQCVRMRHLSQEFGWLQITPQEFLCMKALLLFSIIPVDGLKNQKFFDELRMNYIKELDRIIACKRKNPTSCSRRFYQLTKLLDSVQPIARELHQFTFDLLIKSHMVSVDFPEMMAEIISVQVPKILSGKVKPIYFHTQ

The target in assay [10] is Estrogen receptor (Homo sapiens) (UniProt P03372). The assay can be described thus: qHTS assay to identify small molecule antagonists of the estrogen receptor alpha (ER-alpha) signaling pathway using the BG1 cell line in the presence of 0.1 nM 17-beta-estradiol (AID 1259244). Note: nearly all actives have a fitted effect of over 50% in size. Note: potency is the fitted concentration of half-maximal effect. In outline: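 VM7Luc4E2; 4xERE-luciferase; 0.1 nM E2 final; 22 h co-incubation, 37C; ONE-Glo luminescence after 30 min at room temperature.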
Estrogen receptor (Homo sapiens), sequence (P03372 whole entry, looked up): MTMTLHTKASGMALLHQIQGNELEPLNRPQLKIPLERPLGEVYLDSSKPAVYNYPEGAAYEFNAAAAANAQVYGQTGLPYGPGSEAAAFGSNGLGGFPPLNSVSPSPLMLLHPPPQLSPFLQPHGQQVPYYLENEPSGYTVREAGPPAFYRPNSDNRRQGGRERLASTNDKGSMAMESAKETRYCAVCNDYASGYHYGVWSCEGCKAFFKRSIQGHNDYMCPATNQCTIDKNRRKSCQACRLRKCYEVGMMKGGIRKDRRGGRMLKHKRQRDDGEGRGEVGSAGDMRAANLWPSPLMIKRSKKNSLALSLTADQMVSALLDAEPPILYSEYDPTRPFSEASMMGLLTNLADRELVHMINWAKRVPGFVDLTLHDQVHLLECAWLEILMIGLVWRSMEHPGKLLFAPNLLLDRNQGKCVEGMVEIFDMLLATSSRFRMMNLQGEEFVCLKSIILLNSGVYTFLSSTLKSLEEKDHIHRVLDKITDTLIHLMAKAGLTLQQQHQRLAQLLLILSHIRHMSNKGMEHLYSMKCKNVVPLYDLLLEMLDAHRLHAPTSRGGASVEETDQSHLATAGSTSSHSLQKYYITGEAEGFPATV

Assay [11] in a line: qHTS assay to identify small molecule HDAC inhibitors (AID 1259364). Note: potency is the fitted concentration of half-maximal effect.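 Note: wild-type HCT-116 cells with endogenous class I/II HDAC activity; nearly all actives have a fitted effect of over 45% in size.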 Put shortly:
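Relative class I and II HDAC activity is taken from the luminogenic signal in HCT-116 cells, with compound exposure 2 hr and reagent development 30 min at room temperature.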

Assay [12] in a line: qHTS assay to identify small molecule HDAC inhibitors - cell viability counter screen (AID 1259365). In outline: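 HCT-116 (wild type), 1,500 cells/well, overnight 37C/5% CO2; compound in DMSO 2hr; CellTiter-Glo 30min RT; luminescence read.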
A short description of assay [13]: qHTS assay to identify small molecule agonists of the sonic hedgehog signaling (Shh) pathway - cell viability counter screen (AID 1259366). Note: nearly all actives have a fitted effect of over 50% in size. Note: potency is the fitted concentration of half-maximal effect. In outline: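 CellTiter-Fluor fluorescence read-out, 1 hr at 37C, added after 23hr compound exposure. Cells: 3T3 Gli1-Luc, an NIH/3T3 clone with stably integrated Gli1-Luc reporter, plated 4hr before compound.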
Assay [14] is described as follows: qHTS assay to identify small molecule antagonists of the sonic hedgehog signaling (Shh) pathway - cell viability counter screen (AID 1259367). Note: nearly all actives have a fitted effect of over 55% in size. Note: potency is the fitted concentration of half-maximal effect. In outline: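 NIH/3T3-derived Gli1-Luc reporter cells (2,000 per well) rested 4 hr at 37 C, then received DMSO compounds plus conditioned medium. After 23 hr of treatment, CellTiter-Fluor was added for 1 hr at 37C and fluorescence read.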

The nature of assay [15]: qHTS assay to identify small molecule agonists of the sonic hedgehog signaling (Shh) pathway (AID 1259368; calls by dose curve;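 note: NIH/3T3-derived 3T3Gli1-Luc cells carrying a stable Gli1-driven firefly luciferase reporter; series mostly up to about 92 µM; nearly all actives have a fitted effect of over 15% in size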). Put shortly:
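Mouse fibroblast (NIH/3T3) reporter cells with stably integrated Gli1-Luc were treated 24 hr with compound; firefly luciferase luminescence served as the read-out.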

Assay [16] is described as follows: qHTS assay to identify small molecule antagonists of the sonic hedgehog signaling (Shh) pathway (AID 1259369; calls by dose curve; note: nearly all actives have a fitted effect of over 45% in size; note: potency is the fitted concentration of half-maximal effect). In outline: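 Conditioned medium drives Shh signalling in 3T3Gli1-Luc cells; compounds in DMSO co-applied, 24hr at 37 C, then luciferase luminescence.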
Assay [17] deals with Estrogen receptor beta (Homo sapiens) (UniProt Q92731). The assay is described as follows: qHTS assay to identify small molecule agonists of the estrogen receptor beta (ER-beta) signaling pathway (AID 1259377; active = well fitted activation curve with a large enough effect in the signal ratio in the repeat runs, not every such curve was filed as active; the % refers to the signal ratio). In outline: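 Beta-lactamase reporter readout: fluorescence of LiveBLAzer B/G FRET substrate after 2 h at room temperature, following 16 h compound treatment of ER-beta-UAS-bla HEK293T cells at 37C in 2% charcoal-stripped FBS medium.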
Estrogen receptor beta (Homo sapiens), sequence (Q92731 whole entry, looked up): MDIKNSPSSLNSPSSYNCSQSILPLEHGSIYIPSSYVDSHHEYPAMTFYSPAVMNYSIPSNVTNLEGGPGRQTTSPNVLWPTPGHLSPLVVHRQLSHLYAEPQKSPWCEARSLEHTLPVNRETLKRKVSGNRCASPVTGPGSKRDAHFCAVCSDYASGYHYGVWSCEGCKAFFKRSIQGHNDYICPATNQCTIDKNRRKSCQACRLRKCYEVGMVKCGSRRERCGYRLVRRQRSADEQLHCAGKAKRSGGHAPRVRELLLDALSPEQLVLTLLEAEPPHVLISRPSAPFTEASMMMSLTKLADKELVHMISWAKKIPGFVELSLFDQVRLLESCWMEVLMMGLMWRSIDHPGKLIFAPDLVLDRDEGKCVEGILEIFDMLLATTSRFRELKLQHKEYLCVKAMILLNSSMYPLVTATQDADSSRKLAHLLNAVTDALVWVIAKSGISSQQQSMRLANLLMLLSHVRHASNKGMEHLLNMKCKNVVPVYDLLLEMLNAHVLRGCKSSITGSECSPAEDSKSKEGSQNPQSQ

Assay [18] shares this target. The assay is described as follows: qHTS assay to identify small molecule antagonists of the estrogen receptor beta (ER-beta) signaling pathway (AID 1259378; active = well fitted inhibition curve with a large enough effect in the signal ratio in the repeat runs, not every such curve was filed as active; the % refers to the signal ratio). Put shortly: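 ER-beta-UAS-bla HEK293T (GripTite) cells in 2% charcoal-stripped FBS medium were preincubated 6 hr at 37C, dosed with compound, then stimulated with 1 nM E2 (final) for 16 hr; beta-lactamase reporter read by B/G FRET fluorescence after 2 hr substrate loading.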

Assay [19] is described as follows: A CellTox Green Cytotoxicity Assay to monitor cytotoxicity in HEK293 cells - 16 hour (AID 1224888). Note: nearly all actives have a fitted effect of over 35% in size. Note: potency is the fitted concentration of half-maximal effect. Put shortly:
as §1

Assay [20] is described as follows: qHTS assay to identify small molecule phospholipidosis (PLD) inducers (AID 1259344; active = well fitted curve in the direction sought with a large enough effect; an effect the other way counts as inactive or inconclusive). Put shortly:
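HepG2 cells on collagen I, attached 4 h at 37 C, were co-treated with compound and LipidTOX Red dye for 24 h at 37 C, then fixed with paraformaldehyde plus Hoechst 33342 and imaged by high-content microscopy for phospholipid accumulation.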

The source of these data is PubChem BioAssay (Tox21).

The structures appear in SMILES notation. A number with no mark means an inactive call. Inconclusive results are not listed. The source made the active and inactive calls. Unless noted, calls come from the whole dose curve; as a rule, active = well fitted curve in the direction sought with a large enough effect in the repeat runs; inconclusive = weak or mixed curves; inactive = no such curve, though single readings can be large; an effect the other way counts as inactive or inconclusive.

Take `CCCCCCCCCCCCCCCCC(C(=O)O)C(O)(CC(=O)O)C(=O)O` (centres undefined): the Potency result in [1], in assay [2], in assay [3], in assay [4], in assay [5] and in assay [6] was “inactive” throughout. In addition, the Potency result in assay [7], in [8], in [9], in assay [10], in assay [11] and in assay [12] was “inactive” throughout. Besides, the Potency result in assay [13], in assay [14], in assay [15], in [16] and in assay [18] was “inactive” each time. Besides, the outcome in [17] was inactive.

For `CCCCCN=C(N)N/N=C/c1c[nH]c2ccc(OC)cc12`, the Potency in [1] was 15.1 µM (active); in [2], 7.56 µM (active); in [3], 4.77 µM (active); in assay [4] it was 8.49 µM (active); in [19], 7.56 µM (active); in assay [6], 10.7 µM (active). For the same compound, the Potency in [7] was 29.8 µM (active); in assay [8] it was 13.3 µM (active); in [13], 8.41 µM (active); in assay [14] it was 13.3 µM (active). The Potency entry in [20], in [11] and in [15] was “inactive” in each case.

`CCN(CC)c1ccc(N=Nc2ccccc2)cc1`: the Potency result in assay [1], in assay [2], in assay [19], in [5], in assay [6] and in assay [9] was “inactive” in each case. In addition, the Potency entry in assay [10], in assay [12] and in assay [18] was “inactive” each time. In addition, the Potency in assay [3] was 49 µM (active); in assay [4], 43.6 µM (active); in assay [11], 27.3 µM (active); in [13], 30.6 µM (active); in [14] it was 34.4 µM (active). For the same compound, the outcome in [17] was inactive.

Turning to `Cn1ccnc1`, the Potency entry in [1], in assay [2], in assay [3], in [4], in assay [5] and in assay [6] was “inactive” in each case. For the same compound, the Potency result in assay [7], in [8], in [11], in [12], in [13] and in assay [14] was “inactive” each time. For the same compound, the Potency entry in assay [15], in [16] and in assay [18] was “inactive” in each case. In addition, the compound was classed as inactive in assay [17].

In the case of `CCCCCCCC/C=C\CCCCCCCC(=O)N(CCO)CCO`, the Potency result in assay [1], in [2], in [5], in assay [6], in assay [7] and in assay [8] was “inactive” in each case. Also, the Potency result in assay [11], in [12], in assay [13], in [14] and in assay [15] was “inactive” in each case. For the same compound, the Potency in assay [3] is 43.5 µM (active); in assay [4] it was 43.5 µM (active); in assay [10] it was 30.5 µM (active); in assay [16], 15.3 µM (active).

`O=C1OC(=O)c2cc(-c3ccc4c(c3)C(=O)OC4=O)ccc21`: the Potency result in [1], in assay [2], in assay [3], in assay [4], in assay [19] and in [5] was “inactive” each time. Further, the Potency result in [6], in assay [7], in [8], in assay [11], in [12] and in assay [15] was “inactive” each time. Further, the Potency in assay [16] was 17.2 µM (active). Also, the compound was classed as inactive in assay [17].

In the case of `CCc1cccc(C)c1N(C(=O)CS(=O)(=O)O)C(C)COC` (centres undefined), the Potency entry in [1], in assay [2], in [3], in assay [4], in [19] and in [5] was “inactive” in each case. Besides, the Potency entry in assay [6], in assay [8], in assay [9], in assay [10], in assay [11] and in assay [12] was “inactive” throughout. Further, the Potency entry in [13], in assay [14], in [15], in [16] and in assay [18] was “inactive” each time. Also, in assay [17], the outcome was inactive.
